Reference: PubChem BioAssay (EPA / NIEHS)
Calls of active or inactive are those of the source. How the source made its calls: active means hit-call score of the fitted dose curve at least 0.9, where 1 is the maximum; inactive means score below 0.9.

Experiments:
Details in all cases: mRNA level, 48 h; actives raise or lower the signal
[1] = read-out: Insulin-like growth factor-binding protein 1 (IGFBP1), IGFBP1 (gene 3484); assay: LTEA_HepaRG_IGFBP1: Life Technologies and Expression Analysis (LTEA) Assay for Insulin-like growth factor-binding protein 1 (IGFBP1) using HepaRG (AID 2283508)
Summary of the method: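 Thawed HepaRG cells are plated for 48 h, switched to serum-free induction medium, then dosed in duplicate for another 48 h (100 uM top, half-log steps). Lysates in RLT go to qRT-PCR, and gain or loss of signal is fitted relative to vehicle.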

[2] = read-out: Interleukin 6 (IL6), IL6 (gene 3569); assay: LTEA_HepaRG_IL6: Life Technologies and Expression Analysis (LTEA) Assay for Interleukin 6 (IL6) using HepaRG (AID 2283509)
Summary of the method: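 HepaRG cells exposed in duplicate for 48 h to eight half-log concentrations, top 100 uM, in 0.5% DMSO serum-free induction medium. mRNA measured by qRT-PCR, normalized to ACTB, GAPDH and POLR2A. Bidirectional fit versus DMSO.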

[3] = read-out: Potassium channel subfamily K member 1 (KCNK1), KCNK1 (gene 3775); assay: LTEA_HepaRG_KCNK1: Life Technologies and Expression Analysis (LTEA) Assay for Potassium channel subfamily K member 1 (KCNK1) using HepaRG (AID 2283511)
Summary of the method: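 Differentiated HepaRG cells, 48 h exposure in serum-free induction medium with 0.5% DMSO; 8 concentrations, half-log from 100 uM, duplicate. KCNK1 mRNA by qRT-PCR, normalized to ACTB, GAPDH, POLR2A; bidirectional fit vs DMSO.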

[4] = read-out: Keratin 19 (KRT19), KRT19 (gene 3880); assay: LTEA_HepaRG_KRT19: Life Technologies and Expression Analysis (LTEA) Assay for Keratin 19 (KRT19) using HepaRG (AID 2283512)
Summary of the method: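 KRT19 transcript levels, measured by Fluidigm qRT-PCR against three housekeeping genes, are fitted for gain or loss of signal relative to DMSO. Human HepaRG cells receive test chemicals (top 100 uM, half-log steps, 0.5% DMSO) for 48 hours.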

[5] = read-out: JUN Transcription Factor, JUN (gene 3725); assay: LTEA_HepaRG_JUN: Life Technologies and Expression Analysis (LTEA) Assay for JUN Transcription Factor using HepaRG (AID 2283513)
Summary of the method: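 Differentiated HepaRG cells were exposed to chemicals for 48 h in serum-free induction medium, 8 concentrations from 100 uM in half-log steps, 0.5% DMSO vehicle, in duplicate. JUN mRNA was quantified by TaqMan qRT-PCR, normalized to ACTB, GAPDH, POLR2A.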

[6] = read-out: Lipase C (LIPC), LIPC (gene 3990); assay: LTEA_HepaRG_LIPC: Life Technologies and Expression Analysis (LTEA) Assay for Lipase C (LIPC) using HepaRG (AID 2283514)
Summary of the method: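 HepaRG cells, 48 h after plating, treated in duplicate for 48 h in serum-free induction medium over 8 half-log concentrations from 100 uM, 0.5% DMSO. LIPC mRNA by TaqMan qRT-PCR normalized to ACTB/GAPDH/POLR2A; bidirectional fit versus DMSO.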

[7] = read-out: Lipoprotein lipase (LPL), LPL (gene 4023); assay: LTEA_HepaRG_LPL: Life Technologies and Expression Analysis (LTEA) Assay for Lipoprotein lipase (LPL) using HepaRG (AID 2283515)
Summary of the method: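 Differentiated HepaRG cells, plated 48 h, then exposed 48 h in serum-free induction medium to 8 concentrations (top 100 uM, half-log steps) in 0.5% DMSO, duplicate. LPL mRNA measured by qRT-PCR, normalized to ACTB, GAPDH and POLR2A.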

[8] = read-out: MicroRNA 122 (MIR122), gene 406906; assay: LTEA_HepaRG_MIR122: Life Technologies and Expression Analysis (LTEA) Assay for MicroRNA 122 (MIR122) using HepaRG (AID 2283516); further: the transcript read is the microRNA miR-122
Summary of the method: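 Differentiated human HepaRG cells were exposed 48 h in serum-free induction medium to eight half-log concentrations (top 100 uM, 0.5% DMSO). Transcript level was measured by TaqMan qRT-PCR, normalized to ACTB, GAPDH and POLR2A, and fitted bidirectionally versus DMSO.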

[9] = read-out: matrix metalloproteinase-10 (MMP10), MMP10 (gene 4319); assay: LTEA_HepaRG_MMP10: Life Technologies and Expression Analysis (LTEA) Assay for matrix metalloproteinase-10 (MMP10) using HepaRG (AID 2283517)
Summary of the method: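 Differentiated HepaRG cells in serum-free induction medium exposed 48 h in duplicate to 8-point half-log series up to 100 uM in 0.5% DMSO. mRNA quantified by qRT-PCR, normalised to ACTB, GAPDH, POLR2A; bidirectional fit versus DMSO.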

MYC, MYC (gene 4609) = assay: LTEA_HepaRG_MYC: Life Technologies and Expression Analysis (LTEA) Assay for MYC using HepaRG (AID 2283518)
Summary of the method: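 HepaRG, ~100,000 cells/well, collagen I; 48 h plating; serum-free induction medium; 48 h dosing, duplicate, 100 uM top, half-log, 0.5% DMSO; total RNA → qRT-PCR MYC; gain/loss fit vs DMSO.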

[10] = read-out: matrix metalloproteinase-3 (MMP3), MMP3 (gene 4314); assay: LTEA_HepaRG_MMP3: Life Technologies and Expression Analysis (LTEA) Assay for matrix metalloproteinase-3 (MMP3) using HepaRG (AID 2283519)
Summary of the method: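 HepaRG cells (~100,000/well) in serum-free induction medium were dosed in duplicate for 48 h with an 8-point half-log series from 100 uM, 0.5% DMSO. MMP3 mRNA was quantified by Fluidigm TaqMan qRT-PCR, normalized to three housekeeping genes.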

[11] = read-out: Paternally Expressed 10 (PEG10), PEG10 (gene 23089); assay: LTEA_HepaRG_PEG10: Life Technologies and Expression Analysis (LTEA) Assay for Paternally Expressed 10 (PEG10) using HepaRG (AID 2283520)
Summary of the method: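 Differentiated HepaRG cells, plated 48 h then switched to serum-free induction medium, were exposed in duplicate for 48 h to eight half-log concentrations topping at 100 uM in 0.5% DMSO. PEG10 mRNA was quantified by TaqMan qRT-PCR, normalised to ACTB, GAPDH and POLR2A.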

[12] = read-out: Protein phosphatase 2A (PPP2R4), PTPA (gene 5524); assay: LTEA_HepaRG_PPP2R4: Life Technologies and Expression Analysis (LTEA) Assay for Protein phosphatase 2A (PPP2R4) using HepaRG (AID 2283522)
Summary of the method: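 Differentiated HepaRG cells in serum-free induction medium were exposed in duplicate for 48 h to eight concentrations, top 100 uM with half-log dilutions, in 0.5% DMSO. PPP2R4 mRNA was quantified by TaqMan qRT-PCR, normalized to ACTB, GAPDH and POLR2A.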

[13] = read-out: Phosphatase and tensin (PTEN), PTEN (gene 5728); assay: LTEA_HepaRG_PTEN: Life Technologies and Expression Analysis (LTEA) Assay for Phosphatase and tensin (PTEN) using HepaRG (AID 2283523)
Summary of the method: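 HepaRG cells, 48 h after plating, exposed in duplicate for 48 h in serum-free induction medium to 8 half-log concentrations up to 100 uM (0.5% DMSO). PTEN mRNA by qRT-PCR, normalized to ACTB, GAPDH, POLR2A; bidirectional fit versus DMSO.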

[14] = read-out: solute carrier (SLC22A1), SLC22A1 (gene 6580); assay: LTEA_HepaRG_SLC22A1: Life Technologies and Expression Analysis (LTEA) Assay for solute carrier (SLC22A1) using HepaRG (AID 2283524)
Summary of the method: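 Differentiated human HepaRG cells in serum-free induction medium, exposed 48 h in duplicate to 8-point half-log series from 100 µM top in 0.5% DMSO. SLC22A1 mRNA by TaqMan qRT-PCR normalized to ACTB, GAPDH, POLR2A; bidirectional fit versus DMSO.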

[15] = read-out: Pyruvate Dehydrogenase Kinase 4 (PDK4), PDK4 (gene 5166); assay: LTEA_HepaRG_PDK4: Life Technologies and Expression Analysis (LTEA) Assay for Pyruvate Dehydrogenase Kinase 4 (PDK4) using HepaRG (AID 2283525)
Summary of the method: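 HepaRG cells plated 48 h, then switched to serum-free induction medium and exposed in duplicate for 48 h to 8 half-log concentrations from 100 uM in 0.5% DMSO. PDK4 mRNA measured by qRT-PCR, normalized to ACTB, GAPDH and POLR2A; bidirectional fit versus DMSO.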

[16] = read-out: NAD(P)H dehydrogenase [quinone] 1 (NQO1), NQO1 (gene 1728); assay: LTEA_HepaRG_NQO1: Life Technologies and Expression Analysis (LTEA) Assay for NAD(P)H dehydrogenase [quinone] 1 (NQO1) using HepaRG (AID 2283526)
Summary of the method: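 Differentiated HepaRG cells, plated 48 h and then switched to serum-free induction medium, were exposed in duplicate for 48 h to 8-point half-log concentrations up to 100 uM in 0.5% DMSO. mRNA measured by qRT-PCR, normalized to ACTB, GAPDH, POLR2A; bidirectional fit versus DMSO.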

[17] = read-out: Nuclear factor erythroid 2-related factor 2 (Homo sapiens) (UniProt Q16236); assay: LTEA_HepaRG_NFE2L2: Life Technologies and Expression Analysis (LTEA) Assay for Nuclear factor erythroid 2-related factor 2 (NFE2L2) Transcription Factor using HepaRG (AID 2283527);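 further: TaqMan qRT-PCR transcript level normalised to ACTB GAPDH and POLR2A housekeeping genes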
Summary of the method: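 Differentiated human HepaRG cells, serum-free induction medium, exposed 48 h in duplicate to eight half-log concentrations up to 100 uM in 0.5% DMSO. NFE2L2 mRNA by Fluidigm TaqMan qRT-PCR, normalised to ACTB, GAPDH, POLR2A; bidirectional change versus DMSO.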

[18] = read-out: Interleukin 6 Receptor (IL6R), IL6R (gene 3570); assay: LTEA_HepaRG_IL6R: Life Technologies and Expression Analysis (LTEA) Assay for Interleukin 6 Receptor (IL6R) using HepaRG (AID 2283510)
Summary of the method: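 Differentiated human HepaRG cells, plated 48 h then switched to serum-free induction medium, were dosed in duplicate for 48 h at eight half-log concentrations up to 100 uM in 0.5% DMSO. IL6R mRNA quantified by qRT-PCR, normalized to ACTB/GAPDH/POLR2A; bidirectional fit versus DMSO.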

[19] = read-out: Nuclear factor NF-kappa-B p105 subunit (Homo sapiens) (UniProt P19838); assay: LTEA_HepaRG_NFKB1: Life Technologies and Expression Analysis (LTEA) Assay for Nuclear Factor Kappa B Subunit 1 (NFKB1) using HepaRG (AID 2283521);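 further: TaqMan qRT-PCR transcript normalised to ACTB GAPDH and POLR2A housekeeping genes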
Summary of the method: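 Differentiated human HepaRG cells in serum-free induction medium with 0.5% DMSO were exposed for 48 h to eight half-log concentrations, top 100 uM, in duplicate. NFKB1 mRNA measured by Fluidigm TaqMan qRT-PCR, normalised to ACTB, GAPDH and POLR2A; bidirectional fit versus DMSO.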

Measured: AC50

Chain of Nuclear factor erythroid 2-related factor 2 (Homo sapiens) (Q16236 whole entry, looked up): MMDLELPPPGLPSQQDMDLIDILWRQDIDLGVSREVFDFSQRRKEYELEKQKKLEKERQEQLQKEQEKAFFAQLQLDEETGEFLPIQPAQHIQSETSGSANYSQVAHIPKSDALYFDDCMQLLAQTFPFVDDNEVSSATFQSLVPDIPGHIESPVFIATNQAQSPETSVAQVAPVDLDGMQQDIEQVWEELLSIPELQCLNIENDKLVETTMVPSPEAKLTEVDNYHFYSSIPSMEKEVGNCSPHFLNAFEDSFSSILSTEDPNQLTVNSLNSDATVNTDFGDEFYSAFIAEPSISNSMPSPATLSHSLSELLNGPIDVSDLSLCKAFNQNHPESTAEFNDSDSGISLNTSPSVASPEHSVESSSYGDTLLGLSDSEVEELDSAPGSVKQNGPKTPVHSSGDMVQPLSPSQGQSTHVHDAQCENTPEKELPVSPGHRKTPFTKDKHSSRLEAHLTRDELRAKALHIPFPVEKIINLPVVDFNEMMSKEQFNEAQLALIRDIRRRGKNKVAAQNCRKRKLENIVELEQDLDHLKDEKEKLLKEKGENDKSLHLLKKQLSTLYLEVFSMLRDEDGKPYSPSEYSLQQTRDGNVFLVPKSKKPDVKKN
Chain of Nuclear factor NF-kappa-B p105 subunit (Homo sapiens) (P19838 whole entry, looked up): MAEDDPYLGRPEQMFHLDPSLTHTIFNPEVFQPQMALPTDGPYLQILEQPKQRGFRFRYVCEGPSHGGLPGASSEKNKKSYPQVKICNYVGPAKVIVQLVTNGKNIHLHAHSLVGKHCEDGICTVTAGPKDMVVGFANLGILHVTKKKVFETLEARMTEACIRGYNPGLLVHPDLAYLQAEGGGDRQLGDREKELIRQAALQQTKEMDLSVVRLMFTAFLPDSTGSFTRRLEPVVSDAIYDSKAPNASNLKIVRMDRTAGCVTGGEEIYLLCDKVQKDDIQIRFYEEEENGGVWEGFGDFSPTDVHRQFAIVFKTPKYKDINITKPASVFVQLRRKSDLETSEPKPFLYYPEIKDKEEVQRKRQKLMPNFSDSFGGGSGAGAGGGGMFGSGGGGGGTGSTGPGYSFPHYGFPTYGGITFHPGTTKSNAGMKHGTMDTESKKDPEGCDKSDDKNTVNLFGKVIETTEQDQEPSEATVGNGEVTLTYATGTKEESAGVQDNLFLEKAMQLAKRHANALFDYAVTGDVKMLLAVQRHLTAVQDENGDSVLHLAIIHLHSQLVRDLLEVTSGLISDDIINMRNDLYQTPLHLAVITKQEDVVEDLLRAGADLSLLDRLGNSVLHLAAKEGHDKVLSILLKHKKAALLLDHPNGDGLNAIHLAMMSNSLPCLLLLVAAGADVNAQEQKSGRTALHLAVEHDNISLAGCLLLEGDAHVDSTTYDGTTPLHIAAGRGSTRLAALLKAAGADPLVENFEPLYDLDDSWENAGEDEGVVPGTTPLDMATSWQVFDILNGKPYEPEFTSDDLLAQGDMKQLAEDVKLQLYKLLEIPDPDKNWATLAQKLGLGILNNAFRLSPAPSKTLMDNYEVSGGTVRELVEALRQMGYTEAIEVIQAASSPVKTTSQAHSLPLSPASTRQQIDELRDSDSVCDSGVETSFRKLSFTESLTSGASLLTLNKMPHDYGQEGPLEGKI

O=C(O)Cc1ccccc1Nc1c(Cl)cccc1Cl
not listed: [18] | [19]
inactive: all other assays above

Nc1nc(N)c2nc(CNc3ccc(C(=O)N[C@@H](CCC(=O)O)C(=O)O)cc3)cnc2n1
active: [15] 96.7 nM
not listed: [1]
inactive: all other assays above

CCCCc1ccc2c(n1)[C@@H](c1ccc(OC)cc1C[C@H](C)C(=O)O)[C@H](C(=O)O)[C@H]2c1ccc2c(c1)OCO2
not listed: [18] | [19]
inactive: all other assays above

CCCCCCCC=O
active: [4] 1320 nM
not listed: [18]
inactive: all other assays above
